# Measurements taken from PubChem BioAssay AID504339 (National Center for Advancing Translational Sciences (NCATS), 2011).
# Out of some 390,000 compounds screened, about 17,000 (4.4%) were called active. A call without a number means that no potency is given here. About 8% were inconclusive and are not listed. Calls follow the shape of the dose curve; as a rule, active = well fitted inhibition curve with a large enough effect; inconclusive = small, poorly fitted or top-dose-only effect; inactive = no such curve, though single readings can be large or run the other way. The full list was thinned out, with actives kept by preference.
# Biological target: Lysine-specific demethylase 4A (Homo sapiens) (UniProt O75164)
# Assay: qHTS Assay for Inhibitors of JMJD2A-Tudor Domain; also: nearly all actives have a fitted effect of over 50% in size
# Conditions: AlphaScreen JMJD2A-Tudor / H3K4me3 peptide binding; series mostly up to 114 µM
# Potency is read from the fitted curve at half-maximal effect.
# Lysine-specific demethylase 4A (Homo sapiens), sequence (O75164 whole entry, looked up, the tested form may be a part): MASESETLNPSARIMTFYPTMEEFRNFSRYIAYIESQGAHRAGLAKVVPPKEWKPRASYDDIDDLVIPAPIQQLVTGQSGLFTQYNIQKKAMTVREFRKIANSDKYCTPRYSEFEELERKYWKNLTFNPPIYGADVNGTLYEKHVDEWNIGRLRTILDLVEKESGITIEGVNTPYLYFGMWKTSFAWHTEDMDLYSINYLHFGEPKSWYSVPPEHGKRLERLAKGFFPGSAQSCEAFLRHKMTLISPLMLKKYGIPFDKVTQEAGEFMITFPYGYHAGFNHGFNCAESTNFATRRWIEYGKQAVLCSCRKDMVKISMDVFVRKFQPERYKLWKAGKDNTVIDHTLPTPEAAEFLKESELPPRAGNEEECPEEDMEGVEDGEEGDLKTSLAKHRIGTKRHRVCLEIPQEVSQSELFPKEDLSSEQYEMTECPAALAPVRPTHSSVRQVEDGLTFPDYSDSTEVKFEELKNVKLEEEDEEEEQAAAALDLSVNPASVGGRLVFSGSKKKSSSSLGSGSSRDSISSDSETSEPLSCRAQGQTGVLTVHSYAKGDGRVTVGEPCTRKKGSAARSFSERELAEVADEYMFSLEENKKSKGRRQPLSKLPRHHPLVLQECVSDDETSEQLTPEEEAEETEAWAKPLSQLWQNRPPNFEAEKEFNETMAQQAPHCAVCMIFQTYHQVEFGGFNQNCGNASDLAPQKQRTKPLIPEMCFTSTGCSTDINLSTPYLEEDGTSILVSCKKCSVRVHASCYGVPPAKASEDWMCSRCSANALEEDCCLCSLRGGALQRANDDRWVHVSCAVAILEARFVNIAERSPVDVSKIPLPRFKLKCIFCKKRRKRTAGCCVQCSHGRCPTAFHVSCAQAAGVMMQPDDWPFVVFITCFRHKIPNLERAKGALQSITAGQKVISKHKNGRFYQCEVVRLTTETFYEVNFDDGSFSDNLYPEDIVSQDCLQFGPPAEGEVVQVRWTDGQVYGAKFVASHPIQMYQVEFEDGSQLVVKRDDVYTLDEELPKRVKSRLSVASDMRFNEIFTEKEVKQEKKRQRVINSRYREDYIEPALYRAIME
row,SMILES,Potency
1,Cc1ccc(-c2nnc3c4ccccc4c(C)nn23)cc1NC(=O)c1cccc(Br)c1,inactive
2,CN(C)c1ccc(C(CC(=O)O)C(=O)O)cc1 (stereo unspecified),inactive
3,C=CCOc1cccc(CNn2cn[nH]c2=S)c1,22.4 µM (active)
4,COc1cccc(-c2cc(C(=O)Nc3ccc(C)cc3)[nH]n2)c1,inactive
5,N#C/C(=C/c1cccc([N+](=O)[O-])c1)c1nnc2n1CCCCC2,inactive
6,CC1=C(N2CCN(c3ncccn3)CC2)CCC1=O,inactive
7,COCCCNC(=O)c1ccc2c(c1)ncn2-c1ccccc1OC,inactive
8,CCOc1ccc(CNC(=O)c2ccc3c(c2)nnn3C2CCCC2)cc1,inactive
9,CCCNC(=O)c1ccc(Cn2c(SCC(N)=O)nc3ccccc3c2=O)cc1,inactive
10,COc1ccccc1Nc1c2c(nc3ccc(NC(=O)/C=C/c4cc(OC)c(OC)c(OC)c4)cc13)CCCC2,15.8 µM (active)
11,CCOc1cccc(-c2nn3c(-c4ccccn4)nnc3s2)c1,79.4 µM (active)
12,CCCc1cc(=S)n2c([nH]c3ccccc32)c1C#N,25.1 µM (active)
13,Cc1ccc(NS(=O)(=O)c2cc3c(cc2Br)NC(=O)CO3)cc1C,inactive
14,COC(=O)Cc1cc(=O)oc2c(C)c(O)ccc12,inactive
15,CCn1cc(C(=O)NCCc2ccccc2)c(=O)c2cc(S(=O)(=O)N3CCCCCC3)ccc21,inactive
16,COc1ccc(OC)c(CNC(=O)Cn2nc(C)c3c(C)n(-c4ccc(C)cc4)nc3c2=O)c1,35.5 µM (active)
17,COc1cnc(-c2ccccn2)nc1Oc1ccc(C(C)(C)C)cc1,31.6 µM (active)
18,CC(C)C1N=C2c3ccccc3N=C(SCC(=O)c3ccc(O)c(O)c3)N2C1=O (stereo unspecified),3.16 µM (active)
19,CCOc1ccccc1N1C(=O)CC(Sc2nccc(C)n2)C1=O (stereo unspecified),inactive
20,CC(=O)Nc1c(C)nn(-c2ccccc2)c1N1CCC(C(=O)Nc2cc(Cl)ccc2C)CC1,inactive
21,CC1CCCN(Cc2c(O)ccc3c(=O)c(Oc4ccc(C(C)(C)C)cc4)c(C(F)(F)F)oc23)C1 (stereo unspecified),inactive
22,CC(C)(C)c1ccc(C(=O)NCC(c2ccc(Cl)cc2)N2CCOCC2)cc1 (stereo unspecified),inactive

row,SMILES,Potency
1,Oc1ccc(N=Nc2nccs2)c(O)c1,35.5 µM (active)
2,COc1ccc(C/C(N)=N/OC(=O)c2ccco2)cc1OC,44.7 µM (active)
3,Cc1c(C(=O)NCc2ccccc2Br)oc2ccc3c(c12)C(=O)CC(C)(C)O3,inactive
4,CCS(=O)(=O)c1nc(S(=O)(=O)c2ccc(C)cc2)c(NCc2ccc(Cl)cc2)s1,inactive
5,Cc1ccc(C)n1-c1nnc(N2CCC(C(=O)NCc3ccccc3Cl)CC2)s1,inactive
6,COc1cccc(CNC(=O)CSc2c3c(nc4cc(Cl)ccc24)CCCC3)c1,inactive
7,Cc1c(Cl)cccc1NC(=O)c1noc2c1CCCC2,inactive
8,COc1cc(Cl)c(S(=O)(=O)N2CCN(Cc3ccc4c(c3)OCO4)CC2)cc1Cl,inactive
9,O=C(CCc1[nH]c2ccccc2c1Sc1ccccc1)N(CCO)CCO,79.4 µM (active)
10,Cc1nn(CC(=O)Nc2ccc3c(c2)OCO3)c(C)c1[N+](=O)[O-],inactive
11,CCC(C(=O)Nc1cccc(Cl)c1C)n1nc(-c2ccc(C)cc2)ccc1=O (stereo unspecified),inactive
12,Cc1cc(C)c(C=NNc2nc3c([nH]2)c(=O)n(C)c(=O)n3C)c(C)c1,inactive
13,Cc1ccc(Nc2c(-c3ccc(C)s3)nc3ccccn23)cc1,inactive
14,Cc1ccc(N2CC(C(=O)Nc3ccc(S(=O)(=O)N4CCCC4)cc3)CC2=O)cc1C (stereo unspecified),inactive
15,CCCNC(=O)c1ccc2c(c1)ncn2-c1ccc(C)cc1C,inactive
16,Cn1c(=O)c2c(nc(SCC(=O)Nc3ccc(F)cc3)n2Cc2ccccc2)n(C)c1=O,inactive
17,Cc1ccc(C)c(S(=O)(=O)N2CCN(C(=O)Nc3ccccc3)CC2)c1,inactive
18,C=CCc1ccccc1OCC(O)CN1CCN(CCO)CC1 (stereo unspecified),inactive
19,O=C(CCC(=O)N/N=C/c1ccc(Br)o1)N/N=C/c1ccc(Br)o1,inactive
20,Cc1ccccc1-c1nc2cc(NC(=O)c3cccc(OCCC(C)C)c3)ccc2o1,inactive
21,CC(=O)Nc1ccc(NC(=O)CCCc2nc(-c3ccc(C(C)(C)C)cc3)no2)cc1,inactive
22,Cc1cccc(NC(=O)COc2ccc(Br)cc2C)n1,inactive

row,SMILES,Potency
1,CC(C)Cn1c(=O)c2ccccc2n2c(CCC(=O)N3CCN(c4cccc(Cl)c4)CC3)nnc12,inactive
2,Oc1c(C=Nc2cccc3nsnc23)ccc2ccccc12,89.1 µM (active)
3,CCOC(=O)N1CCC(NC(=O)c2cnn(-c3cccc(C)c3)c2C2CCN(C(=O)OC(C)(C)C)CC2)CC1,inactive
4,COc1ccc(NC(=O)CSC2=Nc3ccccc3C3=NC(CC(=O)NCc4ccccc4OC)C(=O)N23)cc1Cl (stereo unspecified),inactive
5,COC(CCN(C)C)(c1ccccc1)c1ccccc1,inactive
6,COc1ccc(S(=O)(=O)Nc2cc3c(C(=O)OC(C)C)c(C)oc3c3ccccc23)cc1,inactive
7,CC1=C(c2ccc(C)cc2)S(=O)(=O)NC1=NCCCN1CCN(c2cc(C)ccc2C)CC1,inactive
8,C/C(CC(=O)NC(C)c1ccccc1)=N\NC(N)=S (stereo unspecified),31.6 µM (active)
9,Fc1ccccc1/C=N/n1c(-c2cccnc2)n[nH]c1=S,3.98 µM (active)
10,O=C1CN(C(=O)Nc2ccccc2C(F)(F)F)C(c2ccccc2)c2c(sc3c2CCCC3)N1 (stereo unspecified),inactive
11,Cc1cc(C)cc(NC(=O)c2cnc3sc(N4CCCC4)nn3c2=O)c1,inactive
12,O=C(O)c1c(CNCc2cccc(F)c2)c2ccccc2n1Cc1ccccc1,inactive
13,CN1C(=O)c2ccccc2Sc2ccc(NC(=O)Cc3ccc(Cl)cc3)cc21,inactive
14,COc1ccc(CCNC2=C(Cl)C(=O)N(Cc3ccccc3)C2=O)cc1OC,inactive
15,COc1ccc(-c2c(C)c3ccc(O)c(CN4CCN(C)CC4)c3oc2=O)cc1OC,inactive
16,COC(=O)c1sc2ncccc2c1-n1c(C)ccc1C,inactive
17,O=C(CN1C(=O)c2ccc([N+](=O)[O-])cc2C1=O)Nc1nnc(C2CC2)s1,79.4 µM (active)
18,COc1cc(O)c2c(=O)c3c(O)c(O)ccc3oc2c1OC,89.1 µM (active)
19,COc1ccc(S(=O)(=O)c2cn(C)c3cc(N4CCCCC4)c(F)cc3c2=O)cc1,inactive
20,CC(C)Cc1nc(N2CCOCC2)c(C#N)c2c1CCC2,inactive
21,COc1ccc(NC(=O)N2CCCn3nc(C)cc32)cc1OC,inactive
22,C[C@@H](NC(=O)c1nc[nH]c1C(=O)N1CCN(C(=O)OC(C)(C)C)CC1)c1ccccc1,79.4 µM (active)
